Laboratory results: PubChem BioAssay (NCI)
This is part of a sample that, as a whole, favours compounds with a hit. Of some 79,000 tested, about 15% had one in any assay. Activity calls are given as the source filed them. Cut-off read from the data, not from the text of the source: active = growth inhibition above about 70%; inactive = the rest.

Experiments:
[1] = NCI Yeast Anticancer Drug Screen. Data for the rad52 strain (AID 147);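 note: 0% = growth of vehicle-treated control cultures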; settings: S. cerevisiae rad52 mutant growth inhibition, hits give high values
Method in brief: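 Read-out: growth inhibition versus vehicle-treated controls. Cells were a DNA repair-deficient yeast strain treated with compounds.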

[2] = NCI Yeast Anticancer Drug Screen. Data for the wt1 strain (AID 149);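 note: 0% = growth of vehicle-treated wt1 cultures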; settings: S. cerevisiae wt1 strain (SPY 50644) growth inhibition, hits give high values
Method in brief: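 Growth inhibition read against vehicle controls after compound exposure of the wt1 yeast strain.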

[3] = NCI Yeast Anticancer Drug Screen. Data for the rad50EPP+ strain (AID 151);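 note: 0% = growth of vehicle-treated control cultures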; settings: S. cerevisiae rad50 mutant strain, hits give high values
Method in brief: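 Growth inhibition read against vehicle controls in rad50EPP+ yeast, a strain altered in DNA damage repair, after compound exposure.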

[4] = NCI Yeast Anticancer Drug Screen. Data for the mgt1 strain (AID 153); settings: S. cerevisiae mgt1 mutant growth inhibition, hits give high values
Method in brief: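 mgt1 yeast grown with test compound; read-out is growth inhibition versus vehicle-treated cultures.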

[5] = NCI Yeast Anticancer Drug Screen. Data for the rad50 strain (AID 155);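 note: 0% = growth of vehicle-only cultures of the same strain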; settings: S. cerevisiae rad50 strain growth inhibition, hits give high values
Method in brief: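 Readout: growth inhibition relative to vehicle-treated cultures. Compound exposure was carried out in a genetically defined yeast strain deficient in DNA damage repair.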

[6] = NCI Yeast Anticancer Drug Screen. Data for the mec2-1 strain (AID 157); settings: S. cerevisiae mec2-1 strain, hits give high values
Method in brief: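 Yeast mec2-1 mutant treated with compound. Readout: growth inhibition vs vehicle controls.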

[7] = NCI Yeast Anticancer Drug Screen. Data for the rad14 strain (AID 159);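 note: 0% = growth of vehicle-treated control cultures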; settings: S. cerevisiae rad14 strain growth inhibition, hits give high values
Method in brief: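 Growth inhibition vs vehicle controls; genetically altered yeast strain (DNA damage repair defect) treated with test compounds.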

[8] = NCI Yeast Anticancer Drug Screen. Data for the sgs1 mgt1 strain (AID 161);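 note: 0% = growth of cultures given vehicle only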; settings: S. cerevisiae sgs1 mgt1 strain, hits give high values
Method in brief: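 Read-out: growth inhibition vs vehicle controls. Cells: mutant yeast strain deficient in DNA damage repair.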

[9] = NCI Yeast Anticancer Drug Screen. Data for the CLN2oe strain (AID 163);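 note: 0% = growth of vehicle-only control cultures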; settings: S. cerevisiae CLN2oe strain, hits give high values
Method in brief: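 Read-out: yeast growth inhibition, expressed relative to vehicle-only controls. The strain bears an engineered cell-cycle alteration.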

[10] = NCI Yeast Anticancer Drug Screen. Data for the cln2 rad14 strain (AID 165);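 note: 0% = growth equal to vehicle treated cultures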; settings: S. cerevisiae cln2 rad14 strain, hits give high values
Method in brief: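 cln2 rad14 yeast strain; compound exposure; growth inhibition read vs vehicle controls.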

[11] = NCI Yeast Anticancer Drug Screen. Data for the bub3 strain (AID 167); settings: S. cerevisiae bub3 mutant strain, hits give high values
Method in brief: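 Readout: yeast growth inhibition, expressed relative to vehicle-only wells. The test organism is a mutant strain from a panel with lesions in DNA repair or checkpoint genes.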

[12] = NCI Yeast Anticancer Drug Screen. Data for the wt2 strain (AID 169);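 note: 0% = growth of vehicle-treated yeast cultures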; settings: S. cerevisiae wt2 strain growth inhibition, hits give high values
Method in brief: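 Read-out: growth inhibition versus vehicle-treated control cultures after compound exposure of the yeast strain.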

[13] = NCI Yeast Anticancer Drug Screen. Data for the mlh1 strain (AID 171);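 note: 0% = growth of vehicle-treated control cultures of the same strain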; settings: S. cerevisiae mlh1 strain growth inhibition, hits give high values
Method in brief: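 Read-out: growth inhibition versus vehicle controls. Strain: engineered yeast with a defined DNA repair or cell cycle defect, compound-treated.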

[14] = NCI Yeast Anticancer Drug Screen. Data for the sgs1 strain (AID 173);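 note: 0% = growth of vehicle-only control cultures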; settings: S. cerevisiae sgs1 mutant, hits give high values
Method in brief: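 Read-out: yeast growth inhibition relative to vehicle controls, following compound exposure of a strain with a defined DNA repair/cell cycle alteration.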

[15] = NCI Yeast Anticancer Drug Screen. Data for the mlh1 rad18 strain (AID 175); settings: S. cerevisiae mlh1 rad18 strain growth inhibition, hits give high values
Method in brief: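 Yeast w/ defined DNA-repair lesions; compound exposure; growth vs vehicle controls → % inhibition.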

[16] = NCI Yeast Anticancer Drug Screen. Data for the rad18 strain (AID 177); settings: S. cerevisiae rad18 mutant growth inhibition, hits give high values
Method in brief: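 Readout: growth inhibition vs vehicle controls. Cells: genetically altered yeast strain, DNA repair defect.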

[17] = at 5.0 µM (retest, dose inferred, filed as 0.5)
[18] = at 50.0 µM (retest, dose inferred, filed as 5.0)

Measured: growth inhibition

NC(=S)N/N=C\c1nccc2ccccc12
active: [1]; at 33.0 µM 95% | [1]; at 100.0 µM 99% | [2]; at 33.0 µM 76% | [2]; at 100.0 µM 99% | [3]; at 100.0 µM 97% | [4]; at 33.0 µM 97% | [4]; at 100.0 µM 99% | [5]; at 33.0 µM 97% | [5]; [18] 96% | [5]; at 50.0 µM 99% | [5]; at 100.0 µM 97% | [6]; at 11.0 µM 97% | [6]; at 33.0 µM 99% | [6]; [18] 98% | [6]; at 50.0 µM 99.5% | [6]; at 100.0 µM 99% | [7]; at 33.0 µM 98% | [7]; at 100.0 µM 99% | [8]; [18] 98% | [8]; at 50.0 µM 99% | [9]; at 33.0 µM 96% | [9]; at 100.0 µM 99% | [10]; [18] 97% | [10]; at 50.0 µM 97.5% | [11]; at 33.0 µM 96% | [11]; [18] 97% | [11]; at 50.0 µM 99.2% | [11]; at 100.0 µM 97% | [12]; at 33.0 µM 97% | [12]; at 100.0 µM 99% | [13]; at 33.0 µM 97% | [13]; at 100.0 µM 99% | [14]; at 33.0 µM 99% | [14]; at 100.0 µM 99% | [15]; [18] 96% | [15]; at 50.0 µM 98.4% | [16]; at 33.0 µM 97% | [16]; at 100.0 µM 99%
inactive: [1]; at 1.2 µM -10% | [1]; at 3.7 µM -3% | [1]; at 11.0 µM 40% | [2]; at 1.2 µM -6% | [2]; at 3.7 µM -7% | [2]; at 11.0 µM 16% | [3]; at 1.2 µM 1% | [3]; at 3.7 µM -1% | [3]; at 11.0 µM -16% | [3]; at 33.0 µM 27% | [4]; at 1.2 µM -2% | [4]; at 3.7 µM -6% | [4]; at 11.0 µM 21% | [5]; at 1.2 µM -5% | [5]; at 3.7 µM -3% | [5]; [17] -151% | [5]; at 11.0 µM 46% | [6]; at 1.2 µM 4% | [6]; at 3.7 µM 46% | [6]; [17] 50% | [7]; at 1.2 µM -3% | [7]; at 3.7 µM 4% | [7]; at 11.0 µM 51% | [8]; [17] -64% | [9]; at 1.2 µM 0% | [9]; at 3.7 µM -11% | [9]; at 11.0 µM 35% | [10]; [17] -99% | [11]; at 1.2 µM -9% | [11]; at 3.7 µM -15% | [11]; [17] -107% | [11]; at 11.0 µM 26% | [12]; at 1.2 µM -5% | [12]; at 3.7 µM -4% | [12]; at 11.0 µM 14% | [13]; at 1.2 µM 3% | [13]; at 3.7 µM -9% | [13]; at 11.0 µM 34% | [14]; at 1.2 µM -3% | [14]; at 3.7 µM 6% | [14]; at 11.0 µM 50% | [15]; [17] -135% | [16]; at 1.2 µM -1% | [16]; at 3.7 µM 3% | [16]; at 11.0 µM 39%

Cc1ccc(NC(=O)/C(Cl)=C(\Cl)C(=O)O)cc1C
active: [1]; at 33.0 µM 99% | [1]; at 100.0 µM 99% | [2]; at 33.0 µM 88% | [2]; at 100.0 µM 98% | [3]; at 11.0 µM 77% | [3]; at 33.0 µM 99% | [3]; at 100.0 µM 99% | [4]; at 33.0 µM 99% | [4]; at 100.0 µM 99% | [5]; at 33.0 µM 99% | [5]; [18] 99% | [5]; at 50.0 µM 99.2% | [5]; at 100.0 µM 98% | [6]; at 33.0 µM 99% | [6]; [18] 100% | [6]; at 50.0 µM 99.5% | [6]; at 100.0 µM 99% | [7]; at 33.0 µM 99% | [7]; at 100.0 µM 99% | [8]; [18] 100% | [8]; at 50.0 µM 99.5% | [9]; at 33.0 µM 96% | [9]; at 100.0 µM 99% | [10]; [18] 99% | [10]; at 50.0 µM 72% | [11]; at 33.0 µM 99% | [11]; [18] 99% | [11]; at 50.0 µM 99.5% | [11]; at 100.0 µM 99% | [12]; at 33.0 µM 97% | [12]; at 100.0 µM 99% | [13]; at 33.0 µM 96% | [13]; at 100.0 µM 99% | [14]; at 33.0 µM 99% | [14]; at 100.0 µM 99% | [15]; [18] 99% | [15]; at 50.0 µM 99.3% | [16]; at 33.0 µM 99% | [16]; at 100.0 µM 99%
inactive: [1]; at 1.2 µM 2% | [1]; at 3.7 µM 7% | [1]; at 11.0 µM 42% | [2]; at 1.2 µM -2% | [2]; at 3.7 µM -3% | [2]; at 11.0 µM 2% | [3]; at 1.2 µM 6% | [3]; at 3.7 µM 16% | [4]; at 1.2 µM 4% | [4]; at 3.7 µM 7% | [4]; at 11.0 µM 22% | [5]; at 1.2 µM 2% | [5]; at 3.7 µM 7% | [5]; [17] 13% | [5]; at 11.0 µM 38% | [6]; at 1.2 µM 6% | [6]; at 3.7 µM 10% | [6]; [17] 15% | [6]; at 11.0 µM 24% | [7]; at 1.2 µM 3% | [7]; at 3.7 µM 6% | [7]; at 11.0 µM 26% | [8]; [17] 21% | [9]; at 1.2 µM 3% | [9]; at 3.7 µM 4% | [9]; at 11.0 µM 13% | [10]; [17] 8% | [11]; at 1.2 µM 7% | [11]; at 3.7 µM 5% | [11]; [17] 21% | [11]; at 11.0 µM 20% | [12]; at 1.2 µM 0% | [12]; at 3.7 µM 2% | [12]; at 11.0 µM 11% | [13]; at 1.2 µM 1% | [13]; at 3.7 µM 4% | [13]; at 11.0 µM 12% | [14]; at 1.2 µM 1% | [14]; at 3.7 µM 6% | [14]; at 11.0 µM 29% | [15]; [17] 16% | [16]; at 1.2 µM 0% | [16]; at 3.7 µM 3% | [16]; at 11.0 µM 24%
